Common to all, as to experiment: DAPPL (digital affinity profiling via proximity ligation, sequencing); 10 mM Tris-HCl pH 7.5, 50 mM NaCl, 1 mM DTT, 4% glycerol, room temperature, 30 min; GST-TFs on glutathione beads, 16-mer random dsDNA library, 0.1% formaldehyde crosslink after washing; high values mean tight binding
The target in assay [1] is T1, FLI1 (Homo sapiens, UniProt Q01543 1-452).
T1 sequence: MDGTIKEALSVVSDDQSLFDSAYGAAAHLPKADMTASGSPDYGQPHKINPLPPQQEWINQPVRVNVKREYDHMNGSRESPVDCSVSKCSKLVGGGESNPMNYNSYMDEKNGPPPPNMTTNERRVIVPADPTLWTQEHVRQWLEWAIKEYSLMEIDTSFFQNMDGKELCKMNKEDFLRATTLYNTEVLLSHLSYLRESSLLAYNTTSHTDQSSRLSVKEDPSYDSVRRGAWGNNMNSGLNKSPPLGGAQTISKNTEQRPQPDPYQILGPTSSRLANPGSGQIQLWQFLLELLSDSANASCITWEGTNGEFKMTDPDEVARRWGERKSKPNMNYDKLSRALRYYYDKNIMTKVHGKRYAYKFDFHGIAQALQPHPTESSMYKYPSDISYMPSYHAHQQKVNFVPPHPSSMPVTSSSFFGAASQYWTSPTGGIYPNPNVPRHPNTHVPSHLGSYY
The note with it: protein: recombinant; tags: N-terminal GST; dsDNA, one strand shown. The gist of the method:
(§1)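 Binding signal is given per hexamer as its read frequency for a factor divided by its frequency in the tag-only sample. GST-fused human transcription factors were expressed in yeast, captured on glutathione beads, barcoded with DNA and pooled with that sample, then incubated with 200 nmole of a 16-mer random double-stranded DNA library in Tris/NaCl/DTT/glycerol buffer for 30 min at room temperature. The pools were then washed, crosslinked, proximity-ligated, amplified by PCR and sequenced on an Illumina NextSeq500.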

Assay [2] addresses T2, ELK1 (Homo sapiens, UniProt P19419 1-428).
T2 sequence: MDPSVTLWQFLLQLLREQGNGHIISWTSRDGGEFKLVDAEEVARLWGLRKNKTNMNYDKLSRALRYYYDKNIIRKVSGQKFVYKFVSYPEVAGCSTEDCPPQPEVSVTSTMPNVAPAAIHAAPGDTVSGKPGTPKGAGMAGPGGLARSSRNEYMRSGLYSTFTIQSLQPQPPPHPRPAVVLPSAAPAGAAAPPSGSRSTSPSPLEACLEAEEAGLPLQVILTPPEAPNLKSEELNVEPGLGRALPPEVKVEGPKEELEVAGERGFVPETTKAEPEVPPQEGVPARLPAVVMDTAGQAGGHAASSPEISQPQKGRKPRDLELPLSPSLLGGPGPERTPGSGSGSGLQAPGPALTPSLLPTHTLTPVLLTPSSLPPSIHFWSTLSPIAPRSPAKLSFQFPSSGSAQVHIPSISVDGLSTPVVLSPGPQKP
The conditions noted are these: protein: recombinant; tags: N-terminal GST; dsDNA, one strand shown. Summed up: as §1

Assay [3] concerns the target T3, GABPA (Homo sapiens, UniProt Q06546 1-454).
T3 sequence: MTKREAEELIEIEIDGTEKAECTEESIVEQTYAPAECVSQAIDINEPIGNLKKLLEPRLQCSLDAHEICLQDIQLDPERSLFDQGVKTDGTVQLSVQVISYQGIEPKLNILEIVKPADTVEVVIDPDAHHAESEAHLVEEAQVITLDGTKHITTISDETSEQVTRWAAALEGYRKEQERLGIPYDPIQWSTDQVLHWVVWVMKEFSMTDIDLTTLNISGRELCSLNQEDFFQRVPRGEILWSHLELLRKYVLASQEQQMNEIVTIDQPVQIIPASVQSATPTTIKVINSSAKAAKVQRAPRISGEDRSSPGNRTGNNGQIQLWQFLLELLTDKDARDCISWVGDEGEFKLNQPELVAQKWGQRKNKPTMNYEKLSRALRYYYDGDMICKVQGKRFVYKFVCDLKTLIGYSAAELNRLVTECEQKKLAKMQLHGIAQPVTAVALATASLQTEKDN
The note with it: protein: recombinant; tags: N-terminal GST; dsDNA, one strand shown. Summed up:
as §1

Assay [4] has as its target T4, ERG (Homo sapiens, UniProt P11308 1-479).
T4 sequence: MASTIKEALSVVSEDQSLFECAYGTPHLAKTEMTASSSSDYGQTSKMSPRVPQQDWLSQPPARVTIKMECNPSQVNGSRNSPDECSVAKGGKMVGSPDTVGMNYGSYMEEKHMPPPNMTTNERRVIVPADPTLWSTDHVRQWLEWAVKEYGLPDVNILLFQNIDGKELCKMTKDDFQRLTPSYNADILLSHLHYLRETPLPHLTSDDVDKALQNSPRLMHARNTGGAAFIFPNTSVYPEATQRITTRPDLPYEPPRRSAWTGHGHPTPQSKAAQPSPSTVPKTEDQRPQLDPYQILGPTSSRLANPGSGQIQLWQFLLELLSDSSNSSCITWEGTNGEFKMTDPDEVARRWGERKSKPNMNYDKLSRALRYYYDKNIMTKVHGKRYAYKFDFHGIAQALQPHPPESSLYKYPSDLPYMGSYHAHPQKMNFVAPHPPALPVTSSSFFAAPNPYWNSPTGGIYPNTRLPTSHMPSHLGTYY
The conditions noted are these: protein: recombinant; tags: N-terminal GST; dsDNA, one strand shown. The gist of the method:
as §1

Assay [5] has as its target ELF1 (Homo sapiens, UniProt P32519 1-619). The conditions noted are these: protein: recombinant; tags: N-terminal GST; dsDNA, one strand shown. Summed up: as §1
Assay [6] deals with T5, EHF (Homo sapiens, UniProt Q9NZC4 1-300).
T5 sequence: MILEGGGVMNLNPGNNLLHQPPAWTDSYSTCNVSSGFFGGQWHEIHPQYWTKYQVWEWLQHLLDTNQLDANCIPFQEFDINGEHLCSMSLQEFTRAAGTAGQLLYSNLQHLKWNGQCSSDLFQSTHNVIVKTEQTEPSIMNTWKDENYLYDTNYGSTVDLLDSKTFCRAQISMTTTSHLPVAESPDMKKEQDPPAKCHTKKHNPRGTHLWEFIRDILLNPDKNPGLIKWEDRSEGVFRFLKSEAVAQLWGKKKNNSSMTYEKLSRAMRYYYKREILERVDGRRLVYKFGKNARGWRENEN
The conditions noted are these: protein: recombinant; tags: N-terminal GST; dsDNA, one strand shown. The gist of the method: as §1

In assay [7] the target is SPI1 (Homo sapiens, UniProt P17947 1-270). The note with it: protein: recombinant; tags: N-terminal GST; dsDNA, one strand shown. Summed up:
as §1

Assay [8] deals with SPIB (Homo sapiens, UniProt Q01892 1-262). The note with it: protein: recombinant; tags: N-terminal GST; dsDNA, one strand shown. The gist of the method: as §1
Sequence of SPIB (Q01892 whole entry): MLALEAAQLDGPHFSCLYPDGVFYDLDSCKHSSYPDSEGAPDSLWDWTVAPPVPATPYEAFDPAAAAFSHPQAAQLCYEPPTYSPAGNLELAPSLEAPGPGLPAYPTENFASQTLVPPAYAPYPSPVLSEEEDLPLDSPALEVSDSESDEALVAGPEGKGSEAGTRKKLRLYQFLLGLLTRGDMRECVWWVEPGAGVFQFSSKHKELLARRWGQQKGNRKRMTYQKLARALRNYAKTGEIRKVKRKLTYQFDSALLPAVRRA
Assay [9] has as its target T6, FEV (Homo sapiens, UniProt Q99581 1-238).
T6 sequence: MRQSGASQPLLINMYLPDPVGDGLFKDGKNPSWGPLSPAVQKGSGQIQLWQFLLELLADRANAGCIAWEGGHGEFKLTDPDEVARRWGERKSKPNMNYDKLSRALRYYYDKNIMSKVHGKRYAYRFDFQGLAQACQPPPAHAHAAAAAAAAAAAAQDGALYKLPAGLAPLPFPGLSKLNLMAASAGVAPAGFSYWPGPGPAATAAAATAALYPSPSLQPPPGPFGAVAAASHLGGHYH
The conditions noted are these: protein: recombinant; tags: N-terminal GST; dsDNA, one strand shown. The gist of the method:
as §1

Assay [10] deals with ETV5 (Homo sapiens, UniProt P41161 1-510). The conditions noted are these: protein: recombinant; tags: N-terminal GST; dsDNA, one strand shown. Summed up:
as §1

Assay [11] has as its target HSF1 (Homo sapiens, UniProt Q00613 1-529). The conditions noted are these: protein: recombinant; tags: N-terminal GST; chain copies: 3; dsDNA, one strand shown. The gist of the method: as §1
The target of assay [12] is T7, SPIC (Homo sapiens, UniProt Q8N5J4 1-248).
T7 sequence: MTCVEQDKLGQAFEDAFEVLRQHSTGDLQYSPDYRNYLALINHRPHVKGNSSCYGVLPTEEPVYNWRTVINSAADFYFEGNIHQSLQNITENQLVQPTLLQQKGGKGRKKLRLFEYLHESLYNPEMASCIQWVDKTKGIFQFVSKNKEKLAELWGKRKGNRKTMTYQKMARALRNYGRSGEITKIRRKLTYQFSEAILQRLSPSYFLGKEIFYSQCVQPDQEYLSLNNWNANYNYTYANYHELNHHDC
The conditions noted are these: protein: recombinant; tags: N-terminal GST; dsDNA, one strand shown. The gist of the method:
as §1

Assay [13] deals with ELF4 (Homo sapiens, UniProt Q99607 1-663). The note with it: protein: recombinant; tags: N-terminal GST; dsDNA, one strand shown. The gist of the method: as §1
Sequence of ELF4 (Q99607 whole entry): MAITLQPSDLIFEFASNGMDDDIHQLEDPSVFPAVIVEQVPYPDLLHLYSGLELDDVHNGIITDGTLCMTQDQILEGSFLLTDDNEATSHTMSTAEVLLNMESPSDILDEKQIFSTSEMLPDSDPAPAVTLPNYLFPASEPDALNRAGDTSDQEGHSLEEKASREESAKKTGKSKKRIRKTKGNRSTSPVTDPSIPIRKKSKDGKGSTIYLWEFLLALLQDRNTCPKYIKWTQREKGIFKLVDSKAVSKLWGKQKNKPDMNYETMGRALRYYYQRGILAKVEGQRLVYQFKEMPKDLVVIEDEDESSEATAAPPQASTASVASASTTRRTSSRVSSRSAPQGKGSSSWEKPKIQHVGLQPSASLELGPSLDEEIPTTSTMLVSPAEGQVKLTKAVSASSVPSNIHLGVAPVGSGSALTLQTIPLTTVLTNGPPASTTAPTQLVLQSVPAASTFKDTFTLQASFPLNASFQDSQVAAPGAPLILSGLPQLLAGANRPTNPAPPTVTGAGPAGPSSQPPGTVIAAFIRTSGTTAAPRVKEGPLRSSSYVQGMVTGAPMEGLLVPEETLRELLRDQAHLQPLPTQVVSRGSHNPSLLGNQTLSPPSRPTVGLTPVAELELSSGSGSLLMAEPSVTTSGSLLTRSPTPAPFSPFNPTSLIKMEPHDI
The target of assay [14] is T8, ELK4 (Homo sapiens, UniProt P28324-2 1-405).
T8 sequence: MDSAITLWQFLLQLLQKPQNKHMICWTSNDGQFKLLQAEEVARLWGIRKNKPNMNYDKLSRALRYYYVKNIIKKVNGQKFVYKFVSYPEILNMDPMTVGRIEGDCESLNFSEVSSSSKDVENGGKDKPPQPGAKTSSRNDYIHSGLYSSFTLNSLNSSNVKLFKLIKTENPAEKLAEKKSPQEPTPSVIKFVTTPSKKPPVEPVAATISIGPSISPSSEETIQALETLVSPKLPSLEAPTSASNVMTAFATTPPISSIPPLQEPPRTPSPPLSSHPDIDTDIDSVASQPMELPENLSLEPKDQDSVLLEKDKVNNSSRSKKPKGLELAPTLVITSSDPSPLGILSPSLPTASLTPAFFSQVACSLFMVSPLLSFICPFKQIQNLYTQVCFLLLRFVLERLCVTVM
The conditions noted are these: protein: recombinant; tags: N-terminal GST; dsDNA, one strand shown. The gist of the method: as §1

Assay [15] deals with T9, ETV2 (Homo sapiens, UniProt O00321 1-342).
T9 sequence: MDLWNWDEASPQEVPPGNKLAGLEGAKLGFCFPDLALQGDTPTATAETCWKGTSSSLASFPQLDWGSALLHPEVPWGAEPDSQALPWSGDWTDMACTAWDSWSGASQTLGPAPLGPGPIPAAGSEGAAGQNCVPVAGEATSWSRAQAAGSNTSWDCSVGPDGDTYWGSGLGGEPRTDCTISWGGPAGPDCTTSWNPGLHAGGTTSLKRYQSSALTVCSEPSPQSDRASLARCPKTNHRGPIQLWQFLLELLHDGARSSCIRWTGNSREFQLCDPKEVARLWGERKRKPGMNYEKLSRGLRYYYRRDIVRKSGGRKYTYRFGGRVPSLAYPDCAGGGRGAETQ
The conditions noted are these: protein: recombinant; tags: N-terminal GST; dsDNA, one strand shown. The gist of the method:
as §1

Assay [16] deals with T10, ELF3 (Homo sapiens, UniProt P78545 1-371).
T10 sequence: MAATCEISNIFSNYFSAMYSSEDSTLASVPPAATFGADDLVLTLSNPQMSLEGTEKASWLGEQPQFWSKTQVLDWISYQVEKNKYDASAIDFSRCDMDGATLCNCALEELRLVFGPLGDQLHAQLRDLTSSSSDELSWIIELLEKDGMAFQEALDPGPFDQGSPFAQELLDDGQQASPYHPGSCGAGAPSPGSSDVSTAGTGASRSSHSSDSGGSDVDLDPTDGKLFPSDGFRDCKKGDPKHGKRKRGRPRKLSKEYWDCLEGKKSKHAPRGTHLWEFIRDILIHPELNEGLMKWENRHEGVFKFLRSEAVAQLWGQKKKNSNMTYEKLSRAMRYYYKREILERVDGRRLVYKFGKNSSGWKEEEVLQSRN
The note with it: protein: recombinant; tags: N-terminal GST; dsDNA, one strand shown. The gist of the method:
as §1

Assay [17] concerns the target CRX (Homo sapiens, UniProt O43186 1-299). The note with it: protein: recombinant; tags: N-terminal GST; dsDNA, one strand shown. The gist of the method: as §1
The target of assay [18] is ETV1 (Homo sapiens, UniProt P50549 1-477). The note with it: protein: recombinant; tags: N-terminal GST; dsDNA, one strand shown. Summed up:
as §1

The source of these data is PMC7862700, “An all-to-all approach to the identification of sequence-specific readers for epigenetic DNA modifications on cytosine”.

Sequence of CRX (O43186 whole entry): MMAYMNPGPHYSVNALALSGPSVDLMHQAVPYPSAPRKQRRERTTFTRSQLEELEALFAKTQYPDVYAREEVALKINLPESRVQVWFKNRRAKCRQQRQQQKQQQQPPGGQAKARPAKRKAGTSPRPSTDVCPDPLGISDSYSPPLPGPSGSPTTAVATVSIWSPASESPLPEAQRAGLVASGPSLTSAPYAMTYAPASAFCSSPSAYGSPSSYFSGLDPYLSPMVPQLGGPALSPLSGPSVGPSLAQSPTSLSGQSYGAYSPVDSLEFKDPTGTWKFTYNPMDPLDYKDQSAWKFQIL
Sequence of HSF1 (Q00613 whole entry): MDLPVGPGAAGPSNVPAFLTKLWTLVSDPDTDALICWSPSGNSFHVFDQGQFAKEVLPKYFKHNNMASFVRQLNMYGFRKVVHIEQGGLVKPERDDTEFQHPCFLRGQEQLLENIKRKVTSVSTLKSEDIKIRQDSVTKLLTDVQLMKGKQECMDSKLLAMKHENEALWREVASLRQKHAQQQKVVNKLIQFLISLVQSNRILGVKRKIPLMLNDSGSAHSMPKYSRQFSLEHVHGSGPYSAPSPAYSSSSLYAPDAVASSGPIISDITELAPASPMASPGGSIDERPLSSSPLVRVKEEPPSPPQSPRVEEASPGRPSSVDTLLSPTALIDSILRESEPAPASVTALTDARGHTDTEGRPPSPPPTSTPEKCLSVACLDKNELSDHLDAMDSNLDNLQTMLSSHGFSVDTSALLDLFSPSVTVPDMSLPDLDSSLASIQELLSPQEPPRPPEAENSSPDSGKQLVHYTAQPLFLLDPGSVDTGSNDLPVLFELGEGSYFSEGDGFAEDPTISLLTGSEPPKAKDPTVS
Sequence of ELF1 (P32519 whole entry): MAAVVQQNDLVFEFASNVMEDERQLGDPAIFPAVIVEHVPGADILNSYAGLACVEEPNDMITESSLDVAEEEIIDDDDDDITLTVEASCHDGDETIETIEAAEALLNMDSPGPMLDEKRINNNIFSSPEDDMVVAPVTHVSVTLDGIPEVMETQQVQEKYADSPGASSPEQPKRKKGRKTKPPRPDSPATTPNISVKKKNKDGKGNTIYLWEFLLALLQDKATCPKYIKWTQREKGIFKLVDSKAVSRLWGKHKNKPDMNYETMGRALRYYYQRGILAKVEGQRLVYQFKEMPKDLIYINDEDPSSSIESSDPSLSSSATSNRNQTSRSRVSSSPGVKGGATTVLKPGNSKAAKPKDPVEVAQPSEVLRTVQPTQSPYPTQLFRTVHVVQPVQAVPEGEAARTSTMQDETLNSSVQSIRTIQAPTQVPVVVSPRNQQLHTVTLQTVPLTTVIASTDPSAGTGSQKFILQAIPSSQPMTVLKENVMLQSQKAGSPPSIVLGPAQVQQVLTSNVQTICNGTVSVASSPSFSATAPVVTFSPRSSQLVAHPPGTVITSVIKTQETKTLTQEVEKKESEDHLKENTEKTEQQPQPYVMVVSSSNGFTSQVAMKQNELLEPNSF
Sequence of ETV5 (P41161 whole entry): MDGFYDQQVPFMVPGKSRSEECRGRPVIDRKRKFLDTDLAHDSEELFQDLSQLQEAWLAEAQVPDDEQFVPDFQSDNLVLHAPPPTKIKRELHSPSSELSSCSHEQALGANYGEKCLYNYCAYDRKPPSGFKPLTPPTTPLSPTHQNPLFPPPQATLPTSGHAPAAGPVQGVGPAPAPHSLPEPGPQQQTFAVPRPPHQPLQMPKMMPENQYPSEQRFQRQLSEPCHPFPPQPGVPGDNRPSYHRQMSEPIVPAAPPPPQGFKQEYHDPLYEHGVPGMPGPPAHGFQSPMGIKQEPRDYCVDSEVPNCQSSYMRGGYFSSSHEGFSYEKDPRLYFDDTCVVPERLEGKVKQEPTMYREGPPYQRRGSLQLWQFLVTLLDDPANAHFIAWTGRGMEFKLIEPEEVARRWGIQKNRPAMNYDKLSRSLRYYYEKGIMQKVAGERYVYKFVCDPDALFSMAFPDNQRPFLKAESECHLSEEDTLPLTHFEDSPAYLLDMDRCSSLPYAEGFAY
Sequence of ETV1 (P50549 whole entry): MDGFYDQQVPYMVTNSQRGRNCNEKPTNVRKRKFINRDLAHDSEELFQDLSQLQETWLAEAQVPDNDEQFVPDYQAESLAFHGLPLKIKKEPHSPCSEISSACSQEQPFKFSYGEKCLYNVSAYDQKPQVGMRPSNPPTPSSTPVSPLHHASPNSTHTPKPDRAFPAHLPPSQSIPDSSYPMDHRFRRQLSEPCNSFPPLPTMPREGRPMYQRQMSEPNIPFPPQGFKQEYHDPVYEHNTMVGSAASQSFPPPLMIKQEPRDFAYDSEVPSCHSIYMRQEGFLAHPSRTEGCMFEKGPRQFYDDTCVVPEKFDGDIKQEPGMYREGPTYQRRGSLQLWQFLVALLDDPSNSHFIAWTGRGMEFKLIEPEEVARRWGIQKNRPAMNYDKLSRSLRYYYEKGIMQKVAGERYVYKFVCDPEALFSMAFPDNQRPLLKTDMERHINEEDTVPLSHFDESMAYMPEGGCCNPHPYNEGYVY

With AATAGA, the binding signal in assay [1] was 1.06 fold enrichment (6-mer frequency, TF over GST control); in [2], 1.09 fold enrichment (6-mer frequency, TF over GST control); in assay [3] it was 1.11 fold enrichment (6-mer frequency, TF over GST control); in [4], 1.12 fold enrichment (6-mer frequency, TF over GST control); in [5], 1.09 fold enrichment (6-mer frequency, TF over GST control); in assay [6], 1.08 fold enrichment (6-mer frequency, TF over GST control). The binding signal in assay [7] is 1.08 fold enrichment (6-mer frequency, TF over GST control); in assay [8], 1.05 fold enrichment (6-mer frequency, TF over GST control); in assay [9], 1.07 fold enrichment (6-mer frequency, TF over GST control); in [10] it was 1.07 fold enrichment (6-mer frequency, TF over GST control); in assay [11], 1.34 fold enrichment (6-mer frequency, TF over GST control); in assay [12], 1.02 fold enrichment (6-mer frequency, TF over GST control). Besides, the binding signal was 1.07 fold enrichment (6-mer frequency, TF over GST control) in assay [13]; 1.1 fold enrichment (6-mer frequency, TF over GST control) in [14]; 1.13 fold enrichment (6-mer frequency, TF over GST control) in assay [15]; 1.07 fold enrichment (6-mer frequency, TF over GST control) in assay [16]; 1.15 fold enrichment (6-mer frequency, TF over GST control) in assay [17]; 1.07 fold enrichment (6-mer frequency, TF over GST control) in assay [18].
